Data reported in PubChem BioAssay AID2108 (National Center for Advancing Translational Sciences (NCATS), 2009).
Inconclusive results are not listed. Active and inactive are the calls of the source. Calls follow the shape of the dose curve; as a rule, active = well fitted curve in the direction sought with a large enough effect; inconclusive = small, poorly fitted or top-dose-only effect, or effect the other way, or another doubt; inactive = no such curve, though single readings can be large or run the other way.

Target: Alpha-galactosidase A (Homo sapiens) (UniProt P06280)
Assay: Confirmation of Inhibitors of Human alpha-Galactosidase Using Spleen Homogenate
Conditions: alpha-galactosidase enzyme activity; series mostly up to 56.2 µM
Method in brief: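 AC50 values come from Hill-equation fits of normalised 4-methylumbelliferone fluorescence (365/440 nm, read after NaOH/glycine stop). Enzyme source: spleen homogenate; substrate 1 mM final; pH 5.0 citrate buffer; 40 min at 37C; compound titration 0.5 nM–58 uM.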

Alpha-galactosidase A (Homo sapiens), sequence (P06280 32-429 limits assumed): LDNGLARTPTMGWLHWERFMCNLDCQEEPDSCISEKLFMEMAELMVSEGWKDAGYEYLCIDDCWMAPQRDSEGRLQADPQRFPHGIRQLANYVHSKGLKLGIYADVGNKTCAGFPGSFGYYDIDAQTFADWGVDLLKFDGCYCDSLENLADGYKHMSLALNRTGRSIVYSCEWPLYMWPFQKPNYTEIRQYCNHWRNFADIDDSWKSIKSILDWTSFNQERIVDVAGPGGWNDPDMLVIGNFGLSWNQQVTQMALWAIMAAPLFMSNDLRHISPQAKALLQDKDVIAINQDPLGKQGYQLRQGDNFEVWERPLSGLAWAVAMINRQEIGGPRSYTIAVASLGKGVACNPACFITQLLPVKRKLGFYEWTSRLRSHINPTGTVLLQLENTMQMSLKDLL

outcome, inactive:
NN=C1c2cc(S(=O)(=O)NCCO)ccc2-c2ccc(S(=O)(=O)NCCO)cc21
O=c1oc2ccc(Br)cc2cc1-c1nc2c(s1)CCc1ccccc1-2
COc1ccc(/C=C/c2nnc(NC(=O)CSc3ccc(C)cc3)s2)cc1
c1ccc(-n2c(-c3cccs3)nc3nc4ccccc4nc32)cc1
Cc1ccccc1Nc1c(-c2cccs2)nc2cccc(C)n12
CCOC(=O)Cc1csc(NC(=O)NC2(C(F)(F)F)Oc3cc(Cl)c(Cl)cc3O2)n1
COC(=O)c1c(NC(=O)Cn2nc(C(F)F)cc2C(F)F)sc(C)c1C
COC(=O)c1ccc(C(=O)OC)c(NC(=S)N2CCOCC2)c1
OCC(O)C1OC(Nc2ccc(Cl)cc2)C(O)C1O (configuration not stated)
Fc1ccc(CNc2ccc(N3CCN(Cc4ccccc4)CC3)cc2)cc1
CCOC(=O)c1ccc(NC(=O)c2ccccc2)cc1
O=C1c2cc(O)c(O)cc2S(=O)(=O)C1c1ccccc1 (configuration not stated)
CCN(CC)c1ccc(/C=N/NC(=O)C(O)c2ccccc2)cc1 (configuration not stated)
CN(C(=O)N1CCN(S(=O)(=O)c2ccccc2)CC1)c1ccccc1
N#Cc1ccc(S(=O)(=O)N2CCOCC2)cc1
Cc1cccc(S(=O)(=O)c2c(N)n(-c3ccccc3)c3nc4ccccc4nc23)c1
Nc1nc(C2CC2)c(Sc2sc(N)nc2C2CC2)s1
Cc1ccc(N=Nc2c(N)nn(-c3ccccc3)c2N)cc1
CC1S/C(=N\N=C\c2cccc([N+](=O)[O-])c2)N(C(C)(C)C)C1=O (configuration not stated)
O=S(=O)(c1cccnc1)N1CCOCC1
O=C1c2cc(S(=O)(=O)N3CCOCC3)ccc2-c2ccc(S(=O)(=O)N3CCOCC3)cc21
O=C(c1cccc2ccccc12)N1CCN(S(=O)(=O)c2ccccc2)CC1
CC(C)C[C@H](NC(=O)c1nc[nH]c1C(=O)NCC(=O)OCc1ccccc1)C(=O)OC(C)(C)C
COc1cc(/C=N/Nc2ccc(Cl)c(C(=O)O)c2)ccc1OC(=O)c1ccccc1F
Cc1nc(-n2nnc(CO)c2CO)nc2c1CCC2
CCOc1ccc2c(c1)c(=O)c(S(=O)(=O)c1ccc(C)cc1)cn2Cc1ccccc1Cl
Cc1ccc(C2NC(=O)c3c(sc4c3CCN(C)C4)N2)s1 (configuration not stated)
CC1OC(OC2C(CO)OC(OC3C(CO)OC(O)C(O)C3O)C(O)C2O)C(O)C(O)C1NC1C=C(CO)C(O)C(O)C1O (configuration not stated)
Cc1ccc(CCNC(=O)CNC(=S)N(Cc2ccccc2)Cc2cccnc2)cc1
Cc1ccc(N/N=C2\CCS(=O)(=O)c3sccc32)cc1
COc1ccccc1NCC(=O)c1ccc(C)c(C)c1
O=C(Nc1ccc(OCC(=O)N2CCN(S(=O)(=O)c3ccccc3)CC2)cc1)c1ccco1
Cc1ccc(S(=O)(=O)N2CCN(C(=O)N(c3ccccc3)c3ccccc3)CC2)cc1
Brc1ccc(C=Nc2ccc(Nc3ccccc3)cc2)s1
COC(=O)c1cccc(S(=O)(=O)N2CCOCC2)c1
CCOc1c(Cl)cc(CNc2ccc3[nH]c(=O)[nH]c3c2)cc1OC
O=C(CSc1n[nH]c(-c2ccccc2)n1)c1ccc(O)c(O)c1
